Source: PubChem
This is one part of a sample in which hits are shown more often than they occur.
ST2 IL33 inh: inhibitors of human ST2 (IL1RL1) binding to IL-33, primary screen, biochemical, AlphaLISA; Interleukin-1 receptor-like 1 (Homo sapiens), Q01638; AlphaLISA ST2-Fc/biotin-IL-33 interaction, 1 h; inhibition, % for hits at 17 µM; 2.3% of 78,000 active; in the data active = inhibition above about 30%
Target sequence (Q01638 whole entry, looked up): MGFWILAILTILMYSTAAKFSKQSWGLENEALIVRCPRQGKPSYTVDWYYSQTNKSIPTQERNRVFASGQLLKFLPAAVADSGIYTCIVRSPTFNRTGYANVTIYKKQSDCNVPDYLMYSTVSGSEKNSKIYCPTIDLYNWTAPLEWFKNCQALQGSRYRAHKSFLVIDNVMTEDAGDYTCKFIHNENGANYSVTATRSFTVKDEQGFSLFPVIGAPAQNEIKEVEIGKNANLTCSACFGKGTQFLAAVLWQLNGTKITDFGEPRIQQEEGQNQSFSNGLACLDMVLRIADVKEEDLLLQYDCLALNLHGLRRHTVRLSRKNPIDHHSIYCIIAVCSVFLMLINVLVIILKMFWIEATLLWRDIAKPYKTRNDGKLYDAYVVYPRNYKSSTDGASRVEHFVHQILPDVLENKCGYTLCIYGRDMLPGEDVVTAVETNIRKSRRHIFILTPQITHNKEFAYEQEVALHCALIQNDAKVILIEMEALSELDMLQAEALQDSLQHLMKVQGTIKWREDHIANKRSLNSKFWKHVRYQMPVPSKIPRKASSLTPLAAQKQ
The depositor's hits bear a star; i = inactive.

SMILES	ST2 IL33 inh
COc1ccc(C(=O)N2C[C@@H]3C[C@H](C2)c2ccc(-c4ccc(Cl)cc4)c(=O)n2C3)cc1	i
COc1ccc(CN2CCN(c3ccccc3Cl)CC2)c(OC)c1	i
C=CCN(C)C(=O)[C@H]1CN2CCC1C[C@@H]2Cn1cc(-c2cccc(N)c2)nn1 (stereo not given in full)	i
COc1ccc(CN2CCN(Cc3ccccc3)CC2)c(C)c1C	34%*
CC(C)c1ccc(CN2CCN(c3ccccc3)CC2)cc1	i
COc1ncc(C(=O)N2CCN3CCN(C)C(=O)C3C2)cn1 (stereo not given)	i
CN1CCN(Cc2ccco2)CC1	i
Cn1nc(-c2cccs2)cc1[C@H]1CN2CC[C@H]1C[C@@H]2CNC(=S)Nc1cccc(C#N)c1	i
N#Cc1cccc(-c2ccc(=O)n3c2[C@@H]2C[C@@H](CN(C(=O)C4CCCCC4)C2)C3)c1	i
CN(C)c1ccc(C(=O)NC[C@H]2C[C@@H]3CCN2C[C@@H]3CN2CCC(Cc3ccccc3)CC2)cc1	i
O=C(c1cncnc1)N1C[C@@H]2C[C@H](C1)c1ccc(-c3cccnc3)c(=O)n1C2	i
Cc1ccccc1N1CCN(Cc2ccc(Br)cc2)CC1	i
COC(=O)c1cccc(NC(=S)NC[C@H]2C[C@@H]3CCN2C[C@@H]3c2cc(-c3ccc(OC)c(OC)c3)nn2C)c1	i
COc1ccc(S(=O)(=O)NC[C@H]2C[C@@H]3CCN2C[C@@H]3CN2CCSCC2)cc1	i
O=c1c2ccccc2nc(Cc2ccccc2)n1-c1ccccc1	i
COc1ccc([C@@H]2CN(C(=O)C3CCC(O)CC3)[C@@H]3C4CCN(CC4)[C@@H]32)cc1 (stereo not given in full)	i
COc1ccc(CN2CCN(C)CC2)c(OC)c1C	i
C=C[C@H]1CN2CC[C@H]1C[C@@H]2CNC(=S)NCc1ccccc1	i
CCN(CC)C(=O)c1ccc2c(c1)C1C=CCC1C(C(=O)O)N2 (stereo not given)	60%*
Cn1nc(C2CCCCC2)cc1[C@H]1CN2CC[C@H]1C[C@@H]2CNC(=S)Nc1ccccc1	i
C#C[C@H]1CN2CC[C@H]1C[C@@H]2CNC(=S)NC1CC1	i
CCOC(=O)c1c(C)n(C2CCCCC2)c2ccc(OC(C)=O)cc12	i
Cc1cccc(NC(c2ccc(N(C)C)cc2)c2ccc3ccc(C)nc3c2O)n1 (stereo not given)	44%*
Cc1cc(C=O)c(C)n1C1CCCCC1	30%*
CCOC(=O)c1nc2ccccc2c(=O)n1-c1cc(Cl)c(OC)cc1OC	i
SMILES	ST2 IL33 inh
COc1ccc(OC)c(CN2CCN(c3ccc(Cl)cc3)CC2)c1	34%*
O=C(c1cnccn1)N1C[C@@H]2C[C@H](C1)c1c(-c3cccs3)ccc(=O)n1C2	i
CCOC(=O)c1c(C)n(C2CCCCC2)c2ccc(O)cc12	i
CC(=O)c1ccc(N2CCN(Cc3cccc(Br)c3)CC2)cc1	i
COCCNC(=S)NC[C@H]1C[C@@H]2CCN1C[C@@H]2CN1CCCCC1	i
COc1ccc(N2CCN(Cc3cccc(Br)c3)CC2)cc1	44%*
COc1cccc(CN2CCN(c3ccccc3C)CC2)c1OC	i
S=C(NCCN1CCOCC1)NC[C@H]1C[C@@H]2CCN1C[C@@H]2CN1CCCCC1	i
CCN1CCN(Cc2cc(C)ccc2C)CC1	i
COc1ccc(CN2CCN(c3ccc(OC)cc3)CC2)cc1	32%*
COc1cc(C(=O)N2CCC3(CC2)CN(C)CCN3C)ccn1	i
COc1ccc(-n2c(/C=C\c3ccccc3F)nc3ccccc3c2=O)c(OC)c1	30%*
O=c1c2ccccc2nc(/C=C/c2ccc(O)cc2)n1-c1cccc([N+](=O)[O-])c1	34%*
CSc1cccc(CNC(=O)c2cn(C3CCCCC3)nn2)c1	i
COCCNC(=S)NC[C@H]1C[C@@H]2CCN1C[C@@H]2CN1CCN(c2ncccn2)CC1	i
COCCNC(=O)[C@H]1CN2CCC1C[C@@H]2Cn1cc(C(C)(C)C)nn1 (stereo not given in full)	i
CCN(CC)C(=O)c1ccc(N2C(=O)C3CC=C(Cl)CC3C2=O)cc1 (stereo not given)	i
Cc1ccnc(CC(C)N(C)Cc2ccc(-c3ccn[nH]3)o2)c1 (stereo not given)	i
C#C[C@H]1CN2CC[C@H]1C[C@@H]2CNCc1cccc(OC(F)(F)F)c1	i
CCOc1ccccc1N1CCN(Cc2cccnc2)CC1	i
COc1ccc(CN2CCN(Cc3ccccc3Cl)CC2)cc1Br	i
O=c1c2ccccc2nc(/C=C/c2ccc(F)cc2)n1-c1ccccc1	i
COc1ccccc1N1CCN(Cc2ccc(F)cc2)CC1	i
COc1ccc(OC)c(CN2CCN(C)CC2)c1	i
O=C1C2C(C(=O)N1c1ccccc1F)C1(Cl)C(Cl)=C(Cl)C2(Cl)C1(Cl)Cl (stereo not given)	i
SMILES	ST2 IL33 inh
O=[N+]([O-])c1ccc(C(Cl)Cl)o1	64%*
Cn1nc(C2CCCCC2)cc1[C@H]1CN2CC[C@H]1C[C@@H]2CNC(=S)Nc1cccc(C#N)c1	i
CCN1CCN(Cc2ccc(OC)c(C)c2C)CC1	i
N#Cc1c(Cl)c(Cl)nc(N2CCCNCC2)c1Cl	43%*
COc1cc(OC)c(CN2CCN(c3ccccc3)CC2)cc1Br	36%*
COCC(=O)NC[C@H]1C[C@@H]2CCN1C[C@@H]2CN1CCC(Cc2ccccc2)CC1	i
Fc1ccc(N2CCN(Cc3cccc(Br)c3)CC2)cc1	i
COCCC(=O)N1C[C@@H]2C[C@H](C1)c1ccc(NS(=O)(=O)c3ccccc3)c(=O)n1C2	i
O=C(Nc1ccc2n(c1=O)C[C@H]1C[C@@H]2CN(C(=O)c2ccccc2)C1)c1cccs1	i
COc1cc(OC)c(CN2CCN(C)CC2)cc1Br	i
CC(=O)c1ccc(N2CCN(Cc3ccc(C)cc3)CC2)cc1	i
Brc1ccc(CN2CCN(c3ccccc3)CC2)cc1	32%*
CN1CCc2nc3ccccc3c(C(=O)O)c2C1	i
COc1cc(C)c(CN2CCN(c3ccc(F)cc3)CC2)cc1C	i
Cc1ccnc(-n2c(C)nc3ccccc3c2=O)c1	i
CCOc1ccccc1N1CCN(Cc2ccc(OC)cc2)CC1	i
COc1ccc(N2CCN(Cc3ccc(C)cc3)CC2)cc1	33%*
O=C(c1ccncc1)N1C[C@@H]2C[C@H](C1)c1ccc(-c3cncnc3)c(=O)n1C2	i
CCSc1nnc(NC(=O)c2cccn(Cc3ccc(Br)cc3)c2=O)s1	i
COc1ccccc1C(=O)c1nc2ccccc2n1C(C)C	i
COc1cc(/C=C/c2nc3ccccc3c(=O)n2-c2ccccc2OC)ccc1O	i
